The values that follow come from the supplement of paper PMC11150407.

Where a name gives a salt, the structure may show the parent alone. The campaign covered roughly 2,100 compounds. About 180 (8.6%) showed an effect of 50% or more. The full list was thinned out, with strong results kept by preference.

The test system of this assay is MOLM1 and UCSD/AML1 (averaged). The assay is described as follows: cell viability relative to DMSO control (POC); higher = less growth inhibition. Particulars: 1 µM; 72 h. The procedure:
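Primary viability screen in the 3q26 EVI1-high AML cell lines MOLM1 and UCSD/AML1 (1.5e3 cells/well, 384-well), compounds at 1 uM for 72 h. ATP CellTiter-Glo read-out given as percent of viable cells over DMSO control (POC), averaged over duplicates. DMSO was the negative control and 5 uM etoposide the positive control. This mapping covers the MicroSource Spectrum and Selleck anticancer libraries (drug names).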
For orientation: cell viability means a read-out of living cells in per cent, often relative to untreated cells. For `COc1ccc2c(c1)OC[C@@H](Cc1ccc(OC)c(OC)c1)[C@H]2O`, the cell viability came to 96.9%. For `CC(=O)O[C@@H]1CC2C(C)(C)C(=O)C3OC3[C@]2(C)C2CC[C@@]3(C)[C@H](c4ccoc4)OC(=O)C4OC43[C@@]21C` (some centres not stated) the value was 95.3%; for `CC(C)c1c(O)ccc2c1CCC1[C@@](C)(C=O)CCC[C@]21C` (some centres not stated), 96.4%; for `C[C@@H]1CC[C@@]2(OC1)O[C@H]1C[C@H]3[C@@H]4CC[C@@H]5C[C@@H](O)CC[C@]5(C)[C@H]4CC[C@]3(C)[C@H]1[C@@H]2C`, 97.4%.

For `O=C(CC(=O)c1ccccc1)c1ccccc1`, the cell viability is 80.9%. For `O=C(OOC(=O)c1ccccc1)c1ccccc1` the value was 101%.

Regarding `CN(NC(=O)CC(=O)NN(C)C(=S)c1ccccc1)C(=S)c1ccccc1` [Elesclomol], the cell viability worked out at 1.23%. Under `CCCCCCCCCCCCCCCCCCOCC(O)CO` (configuration not stated) stands 85%; under `COc1ccc(-c2coc3cc(O)ccc3c2=O)cc1`, 108%; under `CC12CCCC(O)(C1)C1CC(C)(C)C1CC2` (stereo not drawn) [beta-CARYOPHYLLENE ALCOHOL], 111%.

For `CC(=O)OC1CCC23CC1(C)CCC2C(C)(C)CC3OC(C)=O` (configuration not stated), the cell viability is 96.1%. Under `COc1cc2ncnc(Nc3ccc(F)c(Cl)c3)c2cc1NC(=O)/C=C/CN1CCCCC1` stands 50.9%; under `CCOc1cc2ncc(C#N)c(Nc3ccc(F)c(Cl)c3)c2cc1NC(=O)/C=C/CN(C)C` [Pelitinib (EKB-569)], 14.4%; under `CCOc1cc2ncc(C#N)c(Nc3ccc(OCc4ccccn4)c(Cl)c3)c2cc1NC(=O)/C=C/CN(C)C` [Neratinib (HKI-272)], 14.7%. Under `CN(C)C/C=C/C(=O)Nc1cc2c(Nc3ccc(F)c(Cl)c3)ncnc2cc1O[C@H]1CCOC1` [Afatinib (BIBW2992)] stands 52.9%; under `COc1ccc2cc([C@H](C)CO)ccc2c1`, 103%; under `COC(=O)C[C@H]1C(C)(C)[C@@H](O)[C@@H]2CC3=C4C=C(OC)O[C@@H](c5ccoc5)[C@]4(C)CCC3[C@@]1(C)C2=O` (stereo partly drawn) [3-DEOXO-3beta-HYDROXYMEXICANOLIDE 16-ENOL ETHER], 100%. For `CCOC(=O)C(Cc1ccc(O)cc1)NC(C)=O` (configuration not stated) the value was 105%; for `C/C(=C\C(=O)Nc1ccccc1C(=O)O)c1ccc2ccccc2c1`, 104%.

Consider `COc1cc(C/C=C/c2ccccc2)c(OC)cc1O`, for which the cell viability was determined as 93.6%. Turning to `COc1cc(O)c(C)c(O)c1`, the cell viability came out at 106%. Under `COc1ccc(C(=O)CC(=O)O)c2c1C=CC(C)(C)O2` stands 99.5%. For `CC(C)=CCC/C(C)=C/CC/C(C)=C/CC/C(C)=C/CC/C(C)=C/CC/C(C)=C/CC/C(C)=C/CC/C(C)=C/CC/C(C)=C/CO` the value was 83.6%; for `O=c1c(-c2ccc(O)cc2)coc2c([C@@H]3O[C@H](CO)[C@@H](O)[C@H](O)[C@H]3O)c(O)ccc12`, 120%.

As for `CNC(=O)c1cc(COc2nnc(Nc3ccc(Cl)cc3)c3ccoc23)ccn1` [Telatinib (BAY 57-9352)], the cell viability was 94.5%. For `CN1CCCC(n2nc(Cc3ccc(Cl)cc3)c3ccccc3c2=O)CC1` (configuration not stated) the value was 101%; for `Clc1ccc(Nc2nnc(Cc3ccncc3)c3ccccc23)cc1` [Vatalanib dihydrochloride (PTK787)], 44.6%. Under `C=C(C)[C@H]1COc2cc3oc(=O)ccc3cc2O1` stands 93.3%. For `CC(C)C[C@@H](C(=O)N[C@H](C(=O)OC1CCCC1)c1ccccc1)[C@H](O)C(=O)NO` [Tosedostat (CHR2797)], the cell viability amounted to 77.5%. On to `O=C([O-])c1ccccc1O.[Na+]`, for which the cell viability worked out at 102%. Under `COc1ccc2[nH]c([S+]([O-])Cc3ncc(C)c(OC)c3C)nc2c1` (configuration not stated) stands 92.4%; under `COc1c(C)cnc(Cn2cnc3c(Cl)nc(N)nc32)c1C`, 4.8%; under `COc1cc(-c2coc3cc(O)c(OC)c(O)c3c2=O)cc(O)c1OC`, 90.5%. Under `O=C(O)c1cc(=O)c2cccc(O)c2[nH]1` stands 102%; under `C[C@H]1O[C@@H](O[C@H]2[C@@H](O)C[C@H](O[C@H]3[C@@H](O)C[C@H](O[C@H]4CC[C@@]5(C)[C@H](CC[C@@H]6[C@@H]5C[C@@H](O)[C@]5(C)[C@@H](C7=CC(=O)OC7)CC[C@]65O)C4)O[C@@H]3C)O[C@@H]2C)C[C@H](O)[C@@H]1O`, 3.03%. On to `C[C@H]1O[C@@H](O[C@H]2[C@@H](O)C[C@H](O[C@H]3[C@@H](O)C[C@H](O[C@H]4CC[C@@]5(C)[C@H](CC[C@@H]6[C@@H]5CC[C@]5(C)[C@@H](C7=CC(=O)OC7)CC[C@]65O)C4)O[C@@H]3C)O[C@@H]2C)C[C@H](O)[C@@H]1O`, for which the cell viability turned out to be 2.44%. For `CO[C@H]1O[C@H](CO)C(O[C@@H]2OC(C(=O)O)[C@@H](O[C@H]3O[C@H](COS(=O)(=O)O)C(O[C@@H]4OC(C(=O)O)[C@@H](O[C@H]5O[C@H](CO)C(O[C@@H]6OC(C(=O)O)[C@@H](O[C@H]7O[C@H](COS(=O)(=O)O)C(O[C@@H]8OC(C(=O)O)=C[C@H](O)C8OS(=O)(=O)O)[C@H](O)[C@H]7NC(C)=O)[C@H](O)[C@H]6O)[C@H](O)[C@H]5NC(C)=O)[C@H](O)[C@H]4O)[C@H](O)[C@H]3NC(C)=O)[C@H](O)[C@H]2O)[C@H](O)[C@H]1NC(C)=O` (some centres not stated) the value was 86.8%. Under `COc1cc(O)c(C(C)=O)c(OC)c1` stands 101%; under `O=C(/C=C/C(=O)Oc1ccccc1C(=O)O)Oc1ccccc1C(=O)O`, 110%. `C[C@H]1C(=O)CC[C@@H]2[C@]1(C)CC[C@H]1[C@@]2(C)CC[C@@]2(C)[C@@H]3CC(C)(C)CC[C@]3(C)CC[C@]12C`: the cell viability is 113%. Under `COc1cc2oc3cc(OC)c(OC)c(CC=C(C)C)c3c(=O)c2c(O)c1CC=C(C)C` stands 99.9%; under `CCCCCC1C(=O)CCC1CC(=O)O` (configuration not stated), 86.2%; under `O=C(O[C@@H]1Cc2c(O)cc(O)cc2O[C@@H]1c1cc(O)c(=O)c2c(O)c(O)cc([C@H]3Oc4cc(O)cc(O)c4C[C@H]3OC(=O)c3cc(O)c(O)c(O)c3)c2c1)c1cc(O)c(O)c(O)c1`, 108%. `Cc1cc(O)c2c(c1)C(=O)c1cccc(O)c1C2=O` [Chrysophanic acid (Chrysophanol)]: the cell viability is 93.8%. For `Cc1cc(O)c2c(c1)C(=O)c1cccc(O)c1C2=O` the value was 115%. Under `O=C(O)c1cc(O)c(=O)c2c(O)c(O)ccc2c1` stands 108%. Under `CCC(C)C(NC)C(=O)O` (configuration not stated) stands 118%; under `COC(=O)c1ccc2c(C(=Nc3ccc(N(C)C(=O)CN4CCN(C)CC4)cc3)c3ccccc3)c(O)[nH]c2c1` [BIBF1120 (Vargatef)], 11.9%; under `CC(=O)c1ccc[nH]1`, 92.8%. Turning to `C=CC(C)(O)CCC1C(=C)CC(OC(C)=O)C2C(C)(C)CCCC12C` (configuration not stated), the cell viability was 98.6%. For `O=C1CC[C@]23/C=C/C(=O)NCCCCNCCCNC(=O)/C=C/c4ccc(c2c4)O[C@@H]3C1` the value was 97.1%; for `COC1=CC(c2cc3ccccc3[nH]2)=N/C1=C\c1[nH]c(C)cc1C` [Obatoclax mesylate (GX15-070)], 18.7%. In the case of `CC1(C)O[C@H]2[C@H](O)C[C@](O)(C(N)=O)C[C@H]2O1`, the cell viability is 94.1%. For `CC1(C)[C@@H](O)CC[C@]2(C)[C@H]3C(=O)C=C4[C@H]5C[C@@](C)(C(=O)O)CC[C@]5(C)CC[C@@]4(C)[C@]3(C)CC[C@@H]12` [18alpha-GLYCYRRHETINIC ACID] the value was 95.3%; for `COc1c(O)cccc1O`, 97.7%; for `COc1cc(Nc2c(C#N)cnc3cc(OCCCN4CCN(C)CC4)c(OC)cc23)c(Cl)cc1Cl` [Bosutinib (SKI-606)], 21.3%. Under `COc1cc2c(Oc3ccc4[nH]c(C)cc4c3F)ncnc2cc1OCCCN1CCCC1` [Cediranib (AZD2171)] stands 66.3%. Under `COc1cc2ncnc(Nc3ccc(F)c(Cl)c3)c2cc1OCCCN1CCOCC1` [Gefitinib (Iressa)] stands 84.9%; under `CC(C)/C(O)=C1/C(=O)O[C@@H](c2ccoc2)[C@]2(C)C(O)[C@@H](O)[C@@]34OC5(C)OC67CC(C)(C(O)[C@]6(O)[C@@H](O)[C@]3(O5)C12)[C@H](CC(=O)O)[C@]74C` (some centres not stated), 93.3%; under `CC(=O)O[C@H]1C[C@@H](OC(C)=O)C(C)(C)C2C[C@@H](O)[C@]3(C)C(CC[C@@]4(C)[C@H](c5ccoc5)OC(=O)[C@H]5O[C@]543)[C@]21C` (some centres not stated), 103%.

As to `COc1cc(O)c2c(=O)cc(C)oc2c1CC=C(C)C`, the cell viability was determined as 87.8%. For `O=C(CCc1ccc(O)cc1)c1c(O)cc(O)cc1O[C@@H]1OC(CO)[C@@H](O)[C@@H](O)C1O` (some centres not stated) the value was 104%; for `COC(=O)c1c(C)cc(OC)cc1O`, 94.6%; for `Cn1c(=O)[nH]c(=O)c2[nH]cnc21`, 110%. Under `O=c1c(O)c(-c2ccc(O)c(O)c2)oc2c(O[C@@H]3O[C@H](CO)[C@@H](O)[C@H](O)[C@H]3O)c(O)cc(O)c12` stands 91.3%; under `O=C(O)c1ccc2c(c1)nc(Nc1cccc(Cl)c1)c1ccncc12` [cx-4945 (Silmitasertib)], 80.5%; under `CC(=O)C1=C(O)C=C2Oc3c(C(C)=O)c(O)c(C)c(O)c3C2(C)C1=O` (stereo in doubt), 113%. For `C[C@@H](Oc1cc(-n2cnc3ccc(CN4CCN(C)CC4)cc32)sc1C(N)=O)c1ccccc1C(F)(F)F` the value was 19.5%. Take `CC(=O)N[C@@H](Cc1ccccc1)C(=O)O`: the cell viability worked out at 100%. For `CC(C)=CCc1c(O)cc2oc(C)cc(=O)c2c1O` the value was 94.1%; for `C[C@H](CCC(=O)O)[C@H]1CC[C@H]2[C@@H]3[C@H](O)C[C@@H]4C[C@H](O)CC[C@]4(C)[C@H]3C[C@H](O)[C@]12C`, 100%; for `CC1(C)C(=O)C=CC2(C)C1C=CC1(C)C2CCC2(C)C(c3ccoc3)OC(=O)C3OC312` (configuration not stated), 86.9%. Under `COC(=O)Nc1nc2cc(C(=O)c3cccs3)ccc2[nH]1` [Nocodazole] stands 13.3%; under `COC(=O)C(C)c1ccc(C(=O)c2cccs2)cc1` (configuration not stated), 103%; under `CCOC(=O)Nc1nc2ccccc2[nH]1`, 103%. For `COC(=O)Nc1nc2cc([S+]([O-])c3ccccc3)ccc2[nH]1` (configuration not stated) the value was 50.5%. In the case of `COC(=O)Nc1nc2cc(C(=O)c3ccccc3)ccc2[nH]1`, the cell viability is 16.8%.
